According to the supplement of paper PMC12632987:

B1: GBRAPL2_53_7359 (protein)
chain: MIEIDIAHPDKAVVKEAADKIFDVVEENGVEVEVTVTDENGTVTKLTGSVEEIREKVTAMAAKQPVLITIKLPDSAKETAEKIEDIALEKGATVSREELE
B2: GBRAPL2_53_7363 (protein)
chain: MYEVEVEHPDKEKLLRAAEKIAEIAEKHGLKITVTFVKEDATVEVHTADAKEALKIAKENIEKGDVILTVRLPDSLEEVREELIDAAAEEGAVVSVTELP
B3: GBRAPL2_53_7361 (protein)
chain: MIEIDIAHPDPAVVKKAAEKIFDVAEENGVEVEVEVTTEDGTVTRLTGSIEEIREKVTAMAAKQPVLITIYLPDEAEETAEEIEDIALEEGATVSREVLP
B4: GBRAPL2_53_7348 (protein)
chain: MYVVEIAHPDRDVLAAAIEAVFDLIEEAGVEAEVTVTLEDGTVIKLEGPISEVKERAVALAKETDVLVEIKLPDEAEEVVEELEDIALEKGATVSVEKLE
B5: GBRAPL2_53_7360 (protein)
chain: MIVIDIAHPDKEVVKKAAEKIFDIVKEAGVEVEVTVTTEDGKVEKLTGSVDDIKAKVTELAAKQPVLIEITLPDSAKETAEKIVDVALEEGATVSVEELE
B6: GBRAPL2_53_7343 (protein)
chain: MIEVDIAHPDKEVMAAAVEAVFDILERAGVEARVTVTKEDGTVVELEGPLEEVRAQAVALAKATEVLVRIELPDEAEEVVEEIEDEALAKGATVSVERIP
B7: GBRAPL2_53_7350 (protein)
chain: MYVIEIAHPDKETLAKAIEAIFDKLIEAGVEAKITVTLEDGTVIKLEGSLEEQKKKAVALAKETNVLVEIELPDSAKEVVEELEDIALKEGATVSVEKLE
B8: GBRAPL2_53_7349 (protein)
chain: MYEVEIAHPDKEVLAAAIEAIFDKIEEAGVEAEVEVTLEDGTVIKLEGPIEEQKEEAVALAKETDVLVTIKLPDEAEELVEELEDIALEKGATVSVEKLE
B9: GBRAPL2_53_7346 (protein)
chain: MKKVDIAHPDKEKLAKTLEEIFKILEENGVKAKVTVTTEDGNVIVLEGDLEEIREKTVKLAKETEVLVEIELPDDAEETVEKIIDVALKNGATVSVDGLE
B10: GBRAPL2_54_7372 (protein)
chain: MTIVEIEATFIAEGSDEELERIEEVALRELKKLAERLKKEFGAESEISSEREDGVLSVTVKITTEKENVDEVLDLLEETRERISRETGRPVSLVIGIKEL
B11: GBRAPL2_53_7344 (protein)
chain: MIEVDIAHPDKEVMAKAVEAVFDILEEAGVEAEVEVTKEDGTVERLRGPLEEVREKAVKLAKETEVLVTIRLPDSAEEVVEKIEDEALKHGATVSVKRLE
B12: GBRAPL2_43_7342 (protein)
chain: MTEIEKKAIEEAREALEEKLDLDGVKEYEEEVEIRKEGDRTIAIVKATSKETGKEYYAVAVYDKNGELLVVVVSSDLERALKAAEDLIELGERDTYVLLP
B13: GBRAPL2_53_7355 (protein)
chain: MVEIDIGHPDKEVMVKALEEVFDLIEKAGAEVEVIVTKEDGTVIKLTGSVEEIREKVIALAREQPILVTILLKEKNEKLVEEMVDAALKAGATVSVEELP
B14: GBRAPL2_53_7365 (protein)
chain: MTLVEVEHVDPEKMRAAAKKIAEVAKKHGLKIKVVFVDDEANVTEVTANAEEALKIAEEWIEKGHVILEVELPDDLEEVKEEIIDIAAEEGAVVSVEELE
B15: GBRAPL2_53_7357 (protein)
chain: MLRLSIAHPDPAVVAEALRRIFEILREAGVEAEVVVTLEDGTVVRLTGDLDEIEARVTELAAKQPVLVDIYMPDSAEETVEEMEDAALDAGATVSVERVP
B16: GBRAPL2_54_7368 (protein)
chain: MIEVEITVVMKRENFLKHKELIKKILLEKVEELKKEHPDLIEKILEIEEEEYPDVGLLSIKILAKPEAEDLIRDLAEEIQKELEKKTGEKVHVVVAFGEL
B17: GBRAPL2_54_7370 (protein)
chain: ETIIEIEATFIAEGSEEELEEVEKVALEKLAELSEKLKKEFGAESEISSERENGVLSVTVKITTKKEDLDKVLDLLEETRDEISKETGKKVSLVIGIKEL
B18: GBRAPL2_54_7369 (protein)
chain: MKIVEVTFVAEREFFLANRERIRAAALATYAELRKRLPDKVGELLSEEYSETPDYGSLSLDIEVDESALDEVIDAFEATRDALSAELGHPVHVVIGIGDK
B19: GBRAPL2_53_7354 (protein)
chain: MIAIEIGHPNKEVMVEALKKVFEIIKKAGEKVEVEVTLEDGTVIKLEGSVEEIEEKVLELAKKQPILVTIYLPEKNEELVEEIEDAALEAGATVSVEELP
B20: GBRAPL2_53_7358 (protein)
chain: MLVVEIAHPDPAVVKEAAKKILAVIKEDGVEAKVTVTTENGEVKVLTGDIDKIEAEVTALAAKQPVLISIELPDSAEETVEKMEDIALEAGATVSVYREP
B21: GBRAPL2_53_7351 (protein)
chain: MYRVLIGHPDKEVMVKALEKVFEILEEAGVEAKVKVTKEDGTVIELEGPIKEIKEETLKLAKEQPILVEIELPDEAEEVVEKIVDAALEAGATVSVEKVE
B22: GBRAPL2_53_7364 (protein)
chain: MYLVEVEHPDKEKLLKAAEEIAKIAKKHNLKITVIFVKEDGTVERYTANAEEALKIAKEWIEKGDVILEVKLPDSLEEVKEEIIDAAAKNGAVVSVEELE
B23: GBRAPL2_53_7362 (protein)
chain: MWLVEVEHPDKEKLLKAAKEIFKIAKENGLKVTVKFVKEDGTVEEKTLNAEEALKYVEEKVKEGDVILEIELPDSLEEAKEKIIDAAAKHGAVVSVEELE
B24: GBRAPL2_53_7353 (protein)
chain: MIEVDIAHPDPEVMARALEKIFDIIKEAGQKVTVTVTTEDGTVITLTGDIDTIRAETVALAKQQPILVRIELEEEDEEVAEKVVDAALEEGATVSVERVE
B25: GBRAPL2_53_7347 (protein)
chain: MIEIDIAHPDKEVMAETLEEIFDVLKKAGVEAKVTVTTENGEVIVLEGDLDEIKEKVVELAKKTNILVTIELPEDAEEVVEEIIDIALEKGAAVSVDGLE
B26: GBRAPL2_53_7356 (protein)
chain: MLELEIAHPDKEIMAKAVEEIFNLLKEENVEAEVTVTTENGEVIKLTGDIEEIKKKVVELAKKQPILVSIKLPDSAEEVVEKMEDIALELGATVSVSRLE
B27: GBRAPL2_175_7341 (protein)
chain: AAYEKLLKEIIELLDELAEKADDEVSDLLEAAAAVLETDGLAGAGRAAKLVAEAAKEAADNPKLQAALKEVAAALKAIADGAAPEEVEKLLKKAKAILKE
B28: GBRAPL2_53_7367 (protein)
chain: MTLVEVEHPDKEKLLKAAEKIAEIAKKLGVNITVIFVKSDGSVERFTANAEEALKIAREKIKEGDVIIEVELEDSQEEALEEIIDAAAEAGAVVSVEKLP
B29: GBRAPL2_54_7371 (protein)
chain: ETTVEIEATFLAEGTPEELARVRAVALEELEELKKELKEKFGAESEISAEEEDGVLSVTVTITTKKENLDEVLDLLEATRDRIAARTGLPVALVIGIKEL
B30: GBRAPL2_53_7366 (protein)
chain: MTEVEIEHPDKEKMLKAAKKVFELVKERNLKVTVIYVDENANVTRVTANAEEALKIAEEWIEKGDVILEVILPDSEEELKEKIIDIAAENGAVVSVEELE
B31: GBRAPL2_175_7340 (protein)
chain: SAYEALLKEIIKLLLELSEKANDEVSDLLDAAAAVLETDGLAAAGRAAALVAEASKEAADNPQLQAALAKLAAALKALAAGAAPEEVEKLLKEAKAITKK
B32: GBRAPL2_53_7345 (protein)
chain: MIVVDVAHPDKEVMAEAVEAIFDILEENGVEAKVTVTLEDGTVVELEGPLDEVRKKAVELAKKSEVLVEIELPDSAEETVEKLEDVALEKGATVSVERIP

These binders were tested against GABARAPL2, P60520 (assay: median log2 fold change of GCK-ALFA target abundance (FLAG IP / Myc IP barcode read proportion) (log2 ratio); each designed protein is fused to an ALFA-tag nanobody in HEK293 cells to bring the named protein to FLAG-tagged glucokinase (GCK); Myc marks an untargeted standard; higher = target protein stabilised (more abundant)). Details: target protein: 3xFLAG-MCP-GCK-ALFA reporter; HEK293 landing pad (RPLP).
How it was run: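 Sequencing of reverse-transcribed, amplified circular RNA barcodes from anti-FLAG and anti-Myc immunoprecipitates provided the readout for an ALFA-nanobody-fused binder library recombined into HEK293 landing-pad cells. Those cells were induced with 2 μg mL^−1 doxycycline, transfected with a plasmid expressing a FLAG-tagged target and a Myc-tagged standard, and lysed after 48 h. Target abundance is the per-binder median log2 ratio of FLAG to Myc barcode read proportions. Only barcodes at a proportion of ≥10^−7 in both replicates and binders with ≥3 barcodes per replicate were kept, with a 10^−6 pseudocount added before the two replicates were pooled.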

Sequence of GABARAPL2, P60520 (P60520 whole entry, the tested form may be a part): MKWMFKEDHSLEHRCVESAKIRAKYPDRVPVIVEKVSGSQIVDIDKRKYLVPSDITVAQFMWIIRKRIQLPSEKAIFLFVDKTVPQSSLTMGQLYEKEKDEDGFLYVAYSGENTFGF

Q: With B1 as the binder, how does the “median log2 fold change” value read?
A: Its value is 0.276.

Q: Which “median log2 fold change” value does the source give for B2 here?
A: The value was 0.174.

Q: Which “median log2 fold change” value does the source give for B3 here?
A: The value was 0.219.

Q: B4 was tested. Which “median log2 fold change” value did it give?
A: Its value is 0.152.

Q: Which “median log2 fold change” value does the source give for B5 here?
A: Its value is 0.111.

Q: B6 was tested. Which “median log2 fold change” value did it give?
A: The value was 0.199.

Q: For B7, which “median log2 fold change” value is on record?
A: The value was 0.177.

Q: With B8 as the binder, how does the “median log2 fold change” value read?
A: Its value is 0.0915.

Q: For B9, which “median log2 fold change” value is on record?
A: The value was 0.2.

Q: How did the “median log2 fold change” value turn out when B10 was run?
A: Its value is 0.186.

Q: How did the “median log2 fold change” value turn out when B11 was run?
A: The value was 0.23.

Q: B12 was tested. Which “median log2 fold change” value did it give?
A: Its value is 0.125.

Q: How did the “median log2 fold change” value turn out when B13 was run?
A: Its value is 0.379.

Q: With B14 as the binder, how does the “median log2 fold change” value read?
A: The value was 0.0119.

Q: For B15, which “median log2 fold change” value is on record?
A: Its value is 0.126.

Q: For B16, which “median log2 fold change” value is on record?
A: Its value is -0.39.

Q: For B17, which “median log2 fold change” value is on record?
A: Its value is -0.0409.

Q: With B18 as the binder, how does the “median log2 fold change” value read?
A: Its value is -0.231.

Q: For B19, which “median log2 fold change” value is on record?
A: Its value is 0.166.

Q: Which “median log2 fold change” value does the source give for B20 here?
A: Its value is 0.217.

Q: With B21 as the binder, how does the “median log2 fold change” value read?
A: Its value is 0.157.

Q: For B22, which “median log2 fold change” value is on record?
A: The value was 0.221.

Q: For B23, which “median log2 fold change” value is on record?
A: The value was 0.16.

Q: B24 was tested. Which “median log2 fold change” value did it give?
A: Its value is 0.275.

Q: For B25, which “median log2 fold change” value is on record?
A: The value was -0.185.

Q: Which “median log2 fold change” value does the source give for B26 here?
A: Its value is 0.229.

Q: How did the “median log2 fold change” value turn out when B27 was run?
A: Its value is 0.142.

Q: Which “median log2 fold change” value does the source give for B28 here?
A: The value was 0.299.

Q: How did the “median log2 fold change” value turn out when B29 was run?
A: Its value is -0.0591.

Q: Which “median log2 fold change” value does the source give for B30 here?
A: Its value is -0.0323.

Q: B31 was tested. Which “median log2 fold change” value did it give?
A: The value was 0.217.

Q: With B32 as the binder, how does the “median log2 fold change” value read?
A: The value was 0.0792.
